A number with no mark means an inactive call.
How the values were obtained:
Details in all cases: 60 µM; 5 days; temperature: 20 °C
[1] = system: Meloidogyne hapla J2; assay: proportion of mobile M. hapla J2 relative to DMSO control (fraction of DMSO control); higher = more viable, less nematicidal, active = 0.7 or less
Summary of the method: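 Compound was pinned to 60 µM final (0.6% v/v DMSO) into 96-well wells, each holding about 25 M. hapla J2 in distilled water. Plates were sealed and shaken for 5 days at 20 °C and 200 rpm, then given 2 µL 1 M NaOH per well. Microscopic mobility scores were normalised to the mean of the plate's own DMSO wells, eight per plate, with two biological replicates averaged.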

[2] = system: Caenorhabditis elegans dauer (daf-2(e1370)); assay: proportion of mobile C. elegans dauer larvae relative to DMSO control (fraction of DMSO control); higher = more viable, less nematicidal, active = 0.63 or less; extreme values may be limits of the assay
Summary of the method: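 Compound was added by pinning to 60 µM final, giving 0.6% v/v DMSO, in 96-well plates containing about 20 C. elegans dauers per well in liquid NGM. These dauers came from synchronized larvae held on MYOB plates with E. coli OP50 for 48 h at 25 °C. Plates were sealed and shaken at 200 rpm at 20 °C for 5 days. Under a dissection microscope, the proportion of mobile worms was scored relative to DMSO wells, and two biological replicates were averaged.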

[3] = system: Ditylenchus dipsaci; assay: proportion of mobile D. dipsaci (mixed stage) relative to DMSO control (fraction of DMSO control); higher = more viable, less nematicidal, active = 0.86 or less; extreme values may be limits of the assay
Summary of the method: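 Mobility values are relative to DMSO controls and are averages of two biological replicates. For each well of a 96-well plate, about 20 D. dipsaci worms, grown on pea plants in Gamborg B-5 agar and funnel-extracted into water, were dispensed in distilled water. Plates received pinned compound at 60 µM final with 0.6% v/v DMSO and were sealed and shaken at 200 rpm for 5 days at 20 °C before 2 µL 1 M NaOH was added and mobile worms were scored by microscope.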

In the case of `Cc1ccc(-c2nc(-c3ccncc3)no2)cc1Cl`, the “proportion of mobile M. hapla J2” value [1] is reported as 0.852, the “proportion of mobile C. elegans dauer larvae” value [2] is reported as 1 and the “proportion of mobile D. dipsaci” value [3] is reported as 1.
With `COc1ccccc1-c1nc(-c2ccc(Br)cc2)no1` the “proportion of mobile M. hapla J2” value [1] was 1.04, the “proportion of mobile C. elegans dauer larvae” value [2] was 1 and the “proportion of mobile D. dipsaci” value [3] was 1.
For `Cc1cc(OCc2nc(-c3ccncc3)no2)c(C)c(C)c1Br`, the “proportion of mobile M. hapla J2” value [1] was 1.06, the “proportion of mobile C. elegans dauer larvae” value [2] was 1 and the “proportion of mobile D. dipsaci” value [3] was 1.
With `Cc1cc(C)cc(OCc2nc(-c3cc(C)nc4ccccc34)no2)c1` the “proportion of mobile M. hapla J2” value [1] was 1.02, the “proportion of mobile C. elegans dauer larvae” value [2] was 1 and the “proportion of mobile D. dipsaci” value [3] was 1.
In the case of `N#Cc1ccc(OCc2nc(-c3cccs3)no2)cc1`, the “proportion of mobile M. hapla J2” value [1] is reported as 0.908, the “proportion of mobile C. elegans dauer larvae” value [2] is reported as 1 and the “proportion of mobile D. dipsaci” value [3] is reported as 1.
In the case of `COc1ccc(-c2nnc(SCC(=O)Nc3ccc(Br)cc3C)o2)cc1`, the “proportion of mobile M. hapla J2” value [1] is reported as 0.929, the “proportion of mobile C. elegans dauer larvae” value [2] is reported as 1 and the “proportion of mobile D. dipsaci” value [3] is reported as 0.667 (active).
In the case of `Cc1cc(NC(=O)CSc2nnc(-c3ccccc3Cl)o2)no1`, the “proportion of mobile M. hapla J2” value [1] is reported as 0.915, the “proportion of mobile C. elegans dauer larvae” value [2] is reported as 1 and the “proportion of mobile D. dipsaci” value [3] is reported as 1.
`Cc1ccc(-c2nnc(SCc3ccccc3C)o2)cc1` was tested, and the “proportion of mobile M. hapla J2” value [1] was 1.06, the “proportion of mobile C. elegans dauer larvae” value [2] was 1 and the “proportion of mobile D. dipsaci” value [3] was 1.
In the case of `COc1ccc(-c2noc(-c3ccccc3Br)n2)cc1`, the “proportion of mobile M. hapla J2” value [1] is reported as 0.765, the “proportion of mobile C. elegans dauer larvae” value [2] is reported as 1 and the “proportion of mobile D. dipsaci” value [3] is reported as 1.
With `Cc1ccc(OCc2nc(-c3ccc(Cl)cc3)no2)c(C)c1` the “proportion of mobile M. hapla J2” value [1] was 0.997, the “proportion of mobile C. elegans dauer larvae” value [2] was 1 and the “proportion of mobile D. dipsaci” value [3] was 1.
In the case of `COc1ccc(-c2nnc(SCc3ccccc3)o2)cc1`, the “proportion of mobile M. hapla J2” value [1] is reported as 0.96, the “proportion of mobile C. elegans dauer larvae” value [2] is reported as 1 and the “proportion of mobile D. dipsaci” value [3] is reported as 1.
For `Cc1ccc(-c2nc(-c3ccccc3Br)no2)cc1`, the “proportion of mobile M. hapla J2” value [1] was 0.962, the “proportion of mobile C. elegans dauer larvae” value [2] was 1 and the “proportion of mobile D. dipsaci” value [3] was 1.
In the case of `Cc1ccccc1-c1nnc(SCc2ccccc2)o1`, the “proportion of mobile M. hapla J2” value [1] is reported as 0.986, the “proportion of mobile C. elegans dauer larvae” value [2] is reported as 1 and the “proportion of mobile D. dipsaci” value [3] is reported as 1.
With `Clc1ccc(CSc2nnc(-c3ccccc3Cl)o2)cc1` the “proportion of mobile M. hapla J2” value [1] was 0.888, the “proportion of mobile C. elegans dauer larvae” value [2] was 1 and the “proportion of mobile D. dipsaci” value [3] was 1.
In the case of `CCOc1ccccc1-c1nnc(SCC(=O)Nc2nccs2)o1`, the “proportion of mobile M. hapla J2” value [1] is reported as 0.739, the “proportion of mobile C. elegans dauer larvae” value [2] is reported as 1 and the “proportion of mobile D. dipsaci” value [3] is reported as 1.
For `O=C(CSc1nnc(-c2ccccc2)o1)Nc1cccc(Cl)c1`, the “proportion of mobile M. hapla J2” value [1] was 1, the “proportion of mobile C. elegans dauer larvae” value [2] was 1 and the “proportion of mobile D. dipsaci” value [3] was 1.
`COc1cccc(NC(=O)CSc2nnc(-c3ccc(C)cc3)o2)c1` was tested, and the “proportion of mobile M. hapla J2” value [1] was 1.04, the “proportion of mobile C. elegans dauer larvae” value [2] was 1 and the “proportion of mobile D. dipsaci” value [3] was 1.
In the case of `O=C(CSc1nnc(-c2ccc(Br)cc2)o1)Nc1ccc2ccccc2c1`, the “proportion of mobile M. hapla J2” value [1] is reported as 0.866, the “proportion of mobile C. elegans dauer larvae” value [2] is reported as 1 and the “proportion of mobile D. dipsaci” value [3] is reported as 1.
With `Clc1ccc(CSc2nnc(-c3ccccn3)o2)cc1` the “proportion of mobile M. hapla J2” value [1] was 0.835, the “proportion of mobile C. elegans dauer larvae” value [2] was 1 and the “proportion of mobile D. dipsaci” value [3] was 1.
In the case of `Cc1ccc(-c2noc(-c3cc(C)cc(C)c3)n2)cc1`, the “proportion of mobile M. hapla J2” value [1] is reported as 0.719, the “proportion of mobile C. elegans dauer larvae” value [2] is reported as 1 and the “proportion of mobile D. dipsaci” value [3] is reported as 1.
`c1ccc(-c2noc(C3COc4ccccc4O3)n2)cc1` (stereo not drawn) was tested, and the “proportion of mobile M. hapla J2” value [1] was 0.953 and the “proportion of mobile D. dipsaci” value [3] was 1.
`N#Cc1ccccc1CSc1nnc(-c2ccccc2)o1` was tested, and the “proportion of mobile M. hapla J2” value [1] was 0.841 and the “proportion of mobile D. dipsaci” value [3] was 1.
`COc1ccccc1-c1nnc(SCC(=O)Nc2nc(C)cs2)o1` was tested, and the “proportion of mobile M. hapla J2” value [1] was 0.91 and the “proportion of mobile D. dipsaci” value [3] was 1.
In the case of `Cc1cccc(OC(C)c2nc(-c3ccncc3)no2)c1` (stereo not drawn), the “proportion of mobile M. hapla J2” value [1] is reported as 0.988 and the “proportion of mobile D. dipsaci” value [3] is reported as 1.
For `CCOc1cc(-c2nc(-c3ccc(C)nc3OC)no2)cc(OCC)c1OCC`, the “proportion of mobile M. hapla J2” value [1] was 0.628 (active) and the “proportion of mobile D. dipsaci” value [3] was 1.
With `COc1ccc(-c2nnc(SCC(=O)N3CC(C)CC(C)C3)o2)cc1` (stereo not drawn) the “proportion of mobile M. hapla J2” value [1] was 1.05 and the “proportion of mobile D. dipsaci” value [3] was 1.
With `COc1cccc(-c2nnc(SCc3ccccc3)o2)c1` the “proportion of mobile M. hapla J2” value [1] was 0.985, the “proportion of mobile C. elegans dauer larvae” value [2] was 1 and the “proportion of mobile D. dipsaci” value [3] was 1.
For `Cc1cc(OCc2nc(-c3cccnc3)no2)c(C)c(C)c1Br`, the “proportion of mobile M. hapla J2” value [1] was 0.934 and the “proportion of mobile D. dipsaci” value [3] was 1.
With `O=C(CSc1nnc(-c2ccco2)o1)c1ccccc1` the “proportion of mobile M. hapla J2” value [1] was 0.974 and the “proportion of mobile D. dipsaci” value [3] was 1.
`COc1ccc(-c2noc(CSc3ccc(C)cc3)n2)cc1` was tested, and the “proportion of mobile M. hapla J2” value [1] was 1.03 and the “proportion of mobile D. dipsaci” value [3] was 1.
In the case of `COc1nc(C)ccc1-c1noc(-c2ccc(C)cc2)n1`, the “proportion of mobile M. hapla J2” value [1] is reported as 0.926 and the “proportion of mobile D. dipsaci” value [3] is reported as 1.
In the case of `Cc1ccc(OCc2nc(-c3ccncc3)no2)c(Br)c1`, the “proportion of mobile M. hapla J2” value [1] is reported as 0.993 and the “proportion of mobile D. dipsaci” value [3] is reported as 1.
For `O=C(CSc1nnc(-c2cccc(Br)c2)o1)N1CCCCC1`, the “proportion of mobile M. hapla J2” value [1] was 0.915 and the “proportion of mobile D. dipsaci” value [3] was 1.
In the case of `Cc1cccc(-c2nnc(SCC(=O)Nc3ccccc3C(C)C)o2)c1`, the “proportion of mobile M. hapla J2” value [1] is reported as 0.892 and the “proportion of mobile D. dipsaci” value [3] is reported as 1.
With `COc1cccc(CSc2nnc(-c3ccco3)n2C)c1` the “proportion of mobile M. hapla J2” value [1] was 0.965 and the “proportion of mobile D. dipsaci” value [3] was 1.
In the case of `O=C(CSc1nnc(-c2cccnc2)o1)c1ccc(Br)cc1`, the “proportion of mobile M. hapla J2” value [1] is reported as 1.04 and the “proportion of mobile D. dipsaci” value [3] is reported as 1.

— the supplement of paper PMC11219838
